Data on eight molecules can be found in PubChem BioAssay.

Structures are written as SMILES. Active and inactive are the calls of the source.

The test system of test [1] is Human papillomavirus type 1a protein E7 (residues 44-93). Kind of test: small molecules binding HPV E7 44-93 – biochemical, small-molecule microarray, residues 44-93, 635 nm fluorescence, primary screen (AID 1108).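 Note: E7 fragment applied at 1 µg/mL in TBST for 1 h at 4 C; score combines spot fluorescence with its signal to noise ratio.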 To be noted: fluorescence 635 nm, higher = more signal.
A short description of test [2]: hepatitis C replication reporter changes, two-sided – Huh7 cells, luciferase reporter, HCV replication inhibitor project, primary screen (AID 1109).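 Note: huh7 hepatoma cells harbouring a luciferase neomycin HCV replicon reporter; luciferase luminescence as measure of HCV replicon replication; test concentration not given here.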 As to conditions: Huh7 HCV replicon luciferase reporter, 48 h; higher = more signal. (A reporter such as luciferase makes a cellular process visible.)
Test [3] has as its target Left-right determination factor 2 (Homo sapiens) (UniProt O00292). Kind of test: small molecules binding LEFTY2 protein – biochemical, small-molecule microarray, 635 nm fluorescence scan, primary screen (AID 1110). To be noted: higher = more signal.
Test [4] deals with Calmodulin-1 (Homo sapiens) (UniProt P0DP23). As to the kind of experiment: small molecules binding calmodulin-1 with EGTA – biochemical, small-molecule microarray, Cy5-labelled CALM1, profiling panel (AID 1111).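 Note: labelled calmodulin applied in Tris saline Tween buffer holding calcium plus EGTA and DTT.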 As to conditions: Cy5-CALM1 binding fluorescence, higher = more signal.
Test [5] has the same target. As to the kind of experiment: small molecules binding Ca-loaded calmodulin-1 – biochemical, small-molecule microarray, Cy5-labelled CALM1, plus calcium, artefact control for SMM control-protein annotation, profiling panel (AID 1112).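 Note: score merges spot fluorescence with signal to noise from triplicate slides.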 To be noted: Cy5-CALM1 binding fluorescence, higher = more signal.
The nature of test [6]: probe aWnt5a binding to arrayed compounds – biochemical, biotinylated probe, 635/667 nm fluorescence, primary screen (AID 1113).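 Note: score merges 667 nm fluorescence intensity with signal-to-noise per printed feature.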 As to conditions: small-molecule microarray, higher = more signal.
A short description of test [7]: probe aShh binding to arrayed compounds – biochemical, biotinylated probe, 635/667 nm fluorescence, primary screen (AID 1114).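 Note: probe is biotin-labelled aShh protein from a stem cell growth factor screen; measures binding of labelled protein to compounds printed on the slide; score merges feature fluorescence at 667 nm with signal-to-noise.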 To be noted: small-molecule microarray, higher = more signal.
Test [8] can be described thus: probe aNog binding to arrayed compounds – biochemical, biotinylated probe, 635/667 nm fluorescence, primary screen (AID 1115).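 Note: probe is biotinylated aNog protein used at 0.15 µg/mL for 1 h at 4 C; z-score combines 667 nm fluorescence of each spot with its signal to noise.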 As to conditions: small-molecule microarray, higher = more signal.
Test [9] deals with Torsin-1A-interacting protein 1 (Homo sapiens) (UniProt Q5JTV8). As to the kind of experiment: compound microarray binding of lysate hLAP1 – cell lysate, small-molecule microarray, COS7 lysate, 635/667 nm fluorescence, primary screen (AID 1116). As to conditions: 635 nm fluorescence, higher = more signal.
Torsin-1A-interacting protein 1 (Homo sapiens), sequence (Q5JTV8 whole entry, looked up): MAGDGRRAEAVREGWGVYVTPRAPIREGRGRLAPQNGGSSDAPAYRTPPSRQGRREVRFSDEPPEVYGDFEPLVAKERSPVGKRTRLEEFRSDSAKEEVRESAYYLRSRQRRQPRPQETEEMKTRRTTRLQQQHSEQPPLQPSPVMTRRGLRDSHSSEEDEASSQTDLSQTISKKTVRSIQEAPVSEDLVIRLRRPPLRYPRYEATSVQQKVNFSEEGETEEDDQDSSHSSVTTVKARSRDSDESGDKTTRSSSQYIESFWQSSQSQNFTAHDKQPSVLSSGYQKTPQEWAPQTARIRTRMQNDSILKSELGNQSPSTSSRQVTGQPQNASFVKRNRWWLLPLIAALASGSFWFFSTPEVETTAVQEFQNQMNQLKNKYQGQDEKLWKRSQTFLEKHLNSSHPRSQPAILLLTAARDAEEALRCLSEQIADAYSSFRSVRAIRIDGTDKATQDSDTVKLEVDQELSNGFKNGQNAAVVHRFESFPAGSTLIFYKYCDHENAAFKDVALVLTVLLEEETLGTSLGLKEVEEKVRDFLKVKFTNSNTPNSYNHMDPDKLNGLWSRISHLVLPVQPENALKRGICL
Test [10] has as its target Alpha-bungarotoxin (Bungarus multicinctus) (UniProt P60615). Kind of test: compounds binding labelled alpha-BTX control protein – biochemical, small-molecule microarray, Alexa647 label, 635/667 nm fluorescence, artefact control for SMM control protein annotation, profiling panel (AID 1117). As to conditions: alpha-BTX-A647 binding fluorescence, higher = more signal.
The next test concerns the target Albumin (Bos taurus) (UniProt P02769). As to the kind of experiment: compounds binding labelled BSA control protein – biochemical, small-molecule microarray, Alexa647 label, 635/667 nm fluorescence, artefact control for SMM control protein annotation, profiling panel (AID 1118).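 Note: score merges 667 nm emission intensity and signal-to-noise per printed compound spot.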 To be noted: BSA-A647 binding, fluorescence 635 nm, higher = more signal.
Test [11] in a line: probe aXIP binding to arrayed compounds – biochemical, NeuroSMM set, 635/667 nm fluorescence, primary screen (AID 1119).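 Note: probe is the protein aXip251-270 applied at 1 µg/mL to compound-printed slides; binding of probe to printed compounds measured as 667 nm fluorescence plus signal to noise.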 To be noted: small-molecule microarray, higher = more signal, called active from +8 up or from −8 down.
Test [12] can be described thus: probe aNOTCH3 binding on compound microarray – biochemical, small-molecule microarray, 635/667 nm fluorescence, primary screen (AID 1120).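 Note: probe is a biotin-tagged antibody raised against NOTCH3 rather than NOTCH3 protein; score merges spot fluorescence near 667 nm with spot signal to noise.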 To be noted: higher = more signal.
Test [13] in a line: probe aNOTCH2 binding on compound microarray – biochemical, small-molecule microarray, 635/667 nm fluorescence, primary screen (AID 1121).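 Note: score merges feature fluorescence read at 667 nm with its signal to noise.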 To be noted: higher = more signal.
Test [14] deals with Carbonic anhydrase 2 (Homo sapiens) (UniProt P00918). Kind of test: compounds binding carbonic anhydrase 2 – biochemical, small-molecule microarray, Alexa647-labelled CAII, profiling panel (AID 1122). As to conditions: CAII-A647 binding fluorescence, higher = more signal.
Test [15] is described as follows: COS7 lysate on small-molecule microarray, probe aHis, 635 nm (AID 1123).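 Note: z-score combines 667nm fluorescence intensity with signal-to-noise per printed compound spot.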 As to conditions: COS7 cell lysate, fluorescence, higher = more signal.
Test [16] in a line: probe aLAP1 signal on lysate-treated microarray – cell lysate, small-molecule microarray, COS7 lysate, primary screen (AID 1124).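 Note: lysate comes from COS7 cells expressing LAP1 and is applied at 0.3 µg/mL; score merges spot fluorescence near 667 nm with signal-to-noise over triplicate slides.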 As to conditions: probe aLAP1, fluorescence, higher = more signal.
The test system of a further test is Sam68 (KHDRBS1). Kind of test: compounds binding KHDRBS1 protein – biochemical, small-molecule microarray, 635 nm fluorescence, primary screen (AID 1125).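 Note: score merges 667 nm channel intensity with signal to noise over triplicate slides.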 To be noted: higher = more signal.
Test [17] relates to Chordin-like protein 2 (CHRDL2). Kind of test: compounds binding chordin-like 2 – biochemical, small-molecule microarray, 635 nm fluorescence, primary screen (AID 1126).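 Note: printed compound slides probed with Chrdl2 protein at 4 µg/mL for 1 h at 4 C; score merges 667 nm emission intensity with signal to noise over three replicate slides.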 To be noted: fluorescence 635 nm, higher = more signal.
For test [18], the target named is Concanavalin-A (Canavalia ensiformis) (UniProt P02866). As to the kind of experiment: compounds binding concanavalin A lectin – biochemical, small-molecule microarray, Alexa647 label, 635 nm, artefact control for SMM control protein annotation, primary screen (AID 1127).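 Note: z combines 667 nm emission intensity with signal-to-noise across three replicate slides.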 As to conditions: ConA-A647 binding fluorescence, higher = more signal.
Concanavalin-A (Canavalia ensiformis), sequence (P02866 whole entry, looked up): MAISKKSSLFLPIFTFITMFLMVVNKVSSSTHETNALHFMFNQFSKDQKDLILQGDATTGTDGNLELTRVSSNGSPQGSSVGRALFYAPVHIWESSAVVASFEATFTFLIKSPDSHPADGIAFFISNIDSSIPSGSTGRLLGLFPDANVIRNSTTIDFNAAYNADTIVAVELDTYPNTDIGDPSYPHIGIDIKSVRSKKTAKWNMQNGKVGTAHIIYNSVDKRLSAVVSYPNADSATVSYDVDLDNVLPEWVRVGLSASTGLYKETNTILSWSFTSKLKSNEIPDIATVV

Left-right determination factor 2 (Homo sapiens), sequence (O00292 whole entry, looked up): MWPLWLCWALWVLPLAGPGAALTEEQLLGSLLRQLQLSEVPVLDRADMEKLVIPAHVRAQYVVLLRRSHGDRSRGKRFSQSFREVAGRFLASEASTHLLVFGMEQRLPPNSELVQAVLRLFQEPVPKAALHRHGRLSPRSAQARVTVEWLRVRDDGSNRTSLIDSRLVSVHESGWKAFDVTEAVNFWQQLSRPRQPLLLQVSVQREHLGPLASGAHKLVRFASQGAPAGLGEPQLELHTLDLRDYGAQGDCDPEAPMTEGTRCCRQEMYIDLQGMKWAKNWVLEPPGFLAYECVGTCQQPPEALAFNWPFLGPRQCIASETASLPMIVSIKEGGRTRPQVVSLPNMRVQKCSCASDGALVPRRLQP
Albumin (Bos taurus), sequence (P02769 whole entry, looked up): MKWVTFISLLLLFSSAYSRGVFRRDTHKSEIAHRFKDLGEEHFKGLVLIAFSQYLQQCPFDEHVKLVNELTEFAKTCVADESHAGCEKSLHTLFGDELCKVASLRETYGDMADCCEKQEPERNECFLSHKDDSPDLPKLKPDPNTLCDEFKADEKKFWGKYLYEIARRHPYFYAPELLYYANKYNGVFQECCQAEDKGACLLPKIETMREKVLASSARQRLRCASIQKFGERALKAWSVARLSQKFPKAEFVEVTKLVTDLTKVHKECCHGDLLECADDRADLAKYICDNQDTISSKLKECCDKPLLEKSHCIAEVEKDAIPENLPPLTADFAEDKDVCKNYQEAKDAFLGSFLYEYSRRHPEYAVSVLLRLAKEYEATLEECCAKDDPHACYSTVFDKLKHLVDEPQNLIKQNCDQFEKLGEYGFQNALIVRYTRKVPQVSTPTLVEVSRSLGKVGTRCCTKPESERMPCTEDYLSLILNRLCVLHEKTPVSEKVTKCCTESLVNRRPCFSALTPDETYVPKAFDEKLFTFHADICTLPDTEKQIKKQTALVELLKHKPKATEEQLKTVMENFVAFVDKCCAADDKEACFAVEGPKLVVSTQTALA
Alpha-bungarotoxin (Bungarus multicinctus), sequence (P60615 whole entry, looked up): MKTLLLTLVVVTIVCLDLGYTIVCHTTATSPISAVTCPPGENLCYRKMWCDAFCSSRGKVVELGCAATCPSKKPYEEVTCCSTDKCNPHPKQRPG

`O=C1O[C@@H](c2ccccc2)[C@@H](c2ccccc2)N2[C@@H](c3ccc(OCCO)cc3)[C@]3(C(=O)Nc4ccc(C#CCCO)cc43)[C@@H](C(=O)N3CCN(c4ncccn4)CC3)[C@H]12`: the composite z-score came out at 1.44 in test [1]; 0.669 in [3]; 0.732 in [4]; 0.073 in [5]; 0.0115 in test [6]; 0.151 in test [7]. For the same molecule, the composite z-score in test [8] was -0.601; in test [9], 0.842; in test [10] it was 1.75; in the test with Albumin (Bos taurus), 0.536; in test [12] it was 0.143; in [13], -0.0684. In addition, the composite z-score in [14] is 0.485; in test [15], 1.87; in [16] it was 0.188; with Sam68 (KHDRBS1), 1.32; in test [17], 0.168; in [18], 1.17. This molecule yielded a z-score in test [2] of -0.347. In addition, the composite Z-score in test [11] is 0.337 (inactive).
For `CC(C)(C)OC(=O)CC[C@@]1(C(=O)NCc2ccccc2)N=C(c2ccc(OCCCO)cc2)O[C@@H]1c1ccccc1`, the composite z-score in test [1] was found to be 1.33; in [3], 0.144; in [4] it was 2.4; in [5] it was 1.26; in test [6], 0.0077; in [7], 0.14. Besides, the composite z-score worked out at 0.92 in [8]; 2.67 in test [9]; 2.97 in [10]; 0.974 in the test with Albumin (Bos taurus); 0.132 in test [12]; 0.09 in [13]. For the same molecule, the composite z-score is 0.655 in test [14]; 2.91 in [15]; 0.494 in test [16]; 1.3 in the test on Sam68 (KHDRBS1); -0.416 in test [17]; 1.18 in test [18]. In addition, the z-score in test [2] is -3.13. Further, in test [11], the composite Z-score was -0.216 (inactive).
Consider `COc1ccc(NN2C(C(O)c3cc(OC)c(OC)c(OC)c3)C=CC3C(=O)N(C4CCCCC4)C(=O)C32)cc1` (stereo not given), for which the composite z-score is 1.22 in test [1]; -0.346 in [3]; 1.58 in test [4]; 0.509 in test [5]; 0.114 in test [6]; -0.226 in test [7]. Besides, the composite z-score is 0.273 in test [8]; 0.479 in test [9]; 1.96 in test [10]; 1.02 in the test with Albumin (Bos taurus); 0.831 in test [12]; 0.531 in test [13]. Besides, the composite z-score is 0.211 in test [14]; 2.42 in test [15]; 0.754 in [16]; 1.3 in the test with Sam68 (KHDRBS1); -1.2 in test [17]; 1.1 in test [18]. Also, the z-score in test [2] was -1.92. In addition, in test [11], the composite Z-score was 0.487 (inactive).
For the molecule `COC(=O)[C@@]1(Cc2ccccc2)[C@H]2c3cc(C(=O)N4CCCC4)n(CCN4CNCC4=O)c3C[C@H]2CN1C(=O)c1ccccc1`, the composite z-score in test [1] was 0.871; in [3] it was 0.172; in [4], 1.91; in test [5], 0.265; in test [6] it was -0.0519; in test [7], -0.288. Besides, the composite z-score is -0.197 in test [8]; 0.911 in test [9]; 0.98 in test [10]; 0.963 with Albumin (Bos taurus); 0.119 in test [12]; -0.173 in [13]. The composite z-score was 0.924 in [14]; 3.04 in test [15]; 0.808 in test [16]; 0.28 in the test on Sam68 (KHDRBS1); -0.634 in test [17]; 1.2 in test [18]. In [2], the z-score is -0.857. In [11], the composite Z-score is 0.0178 (inactive).
As to `CC(C)[Si]1(C(C)C)OCc2cc(C3CC3)nc(-c3ccccc3)c21`, the composite z-score is -0.84 in test [1]; -0.231 in test [3]; -1.23 in [4]; -0.183 in [5]; -0.15 in test [6]; -0.09 in test [7]. The composite z-score is -0.0841 in [8]; -0.694 in [9]; -0.249 in [10]; -0.613 in the test with Albumin (Bos taurus); -0.295 in [12]; -0.12 in test [13]. Further, the composite z-score was 0.112 in test [14]; -0.57 in [15]; -0.683 in [16]; -0.124 with Sam68 (KHDRBS1); -0.161 in test [17]; -0.26 in test [18]. The same molecule displayed a z-score in test [2] of -0.222. The composite Z-score in [11] was -0.536 (inactive).
Take `C=C[C@H](OC)[C@@H](OC(=O)Nc1ccc(SC)cc1)c1ccc(OC)c(O)c1`: the composite z-score is 0.318 in test [1]; -0.784 in test [3]; -0.414 in test [4]; 0.319 in test [5]; -0.176 in [6]; -0.0626 in test [7]. For the same molecule, the composite z-score in test [8] was -0.15; in test [9] it was 0.324; in test [10], -0.508; with Albumin (Bos taurus), -1.37; in [12] it was -0.403; in test [13], -0.183. For the same molecule, the composite z-score was 0.1 in test [14]; 0.677 in test [15]; -0.245 in test [16]; 0.347 in the test on Sam68 (KHDRBS1); -0.998 in [17]; -0.473 in [18]. In test [2], this molecule displayed a z-score of 0.899. Moreover, the composite Z-score in [11] was 0.157 (inactive).
With `Cc1ccc(S(=O)(=O)c2cc3oc2CC[C@@H](CO)NC(=O)N(C)Cc2cn(nn2)C[C@H](Cc2ccccc2)NC3=O)cc1`, the composite z-score is -0.398 in test [1]; -0.587 in test [3]; 0.212 in test [4]; 0.175 in [5]; -0.1 in [6]; 0.483 in [7]. The composite z-score in test [8] is 0.402; in test [9] it was 0.781; in test [10], 0.513; in the test with Albumin (Bos taurus), 0.811; in test [12], -0.0006; in test [13], -0.145. The composite z-score was 0.581 in test [14]; 0.682 in [15]; 0.192 in test [16]; 0.476 with Sam68 (KHDRBS1); -0.479 in [17]; 0.894 in test [18]. For the same molecule, the z-score in [2] is -0.376. Also, in test [11], the composite Z-score was 0.222 (inactive).
On to `COC(=O)C[C@H]1O[C@]2(C(=O)N(C)c3ccccc32)[C@@H](C)[C@@H]1[Si](C)(C)c1ccc(OC)cc1`, for which the composite z-score in test [1] was 0.353; in test [3] it was 1.02; in test [4], 0.0348; in [5] it was -0.327; in test [6], 0.0502; in test [7] it was -0.271. In addition, the composite z-score in [8] is -0.141; in [9], 0.335; in test [10], 0.449; in the test with Albumin (Bos taurus) it was 0.163; in [12], 0.0185; in [13], -0.135. For the same molecule, the composite z-score in [14] stood at 0.158; in test [15] it was 0.342; in test [16] it was 0.494; with Sam68 (KHDRBS1), 0.567; in [17], 0.291; in [18] it was 0.598. In [2], this molecule gave a z-score of -2. In addition, in test [11], the composite Z-score is -0.211 (inactive).
